# Assay outcomes deposited in PubChem by National Center for Advancing Translational Sciences (NCATS).
# Rows were chosen to be rich in hits. Some 8.1% of all compounds tested hit in one or more screens of this group.
# PINK1 expr mod – changes PINK1 expression | PINK1 immunofluorescence, high-content cytometry, 24 h | Potency, µM (highest dose often 76.6 µM), inactives show at the top dose activation (PINK1 increase), hits mostly activators | actives 0.2% (n = 410,000) | AID 624263; active means well fitted activation curve with a large enough effect; inconclusive means small, poorly fitted or top-dose-only effect; cell line not stated here; further: % of control where 0% means no effect; nearly all actives have a fitted effect of over 65% in size
#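 PINK1 protein, normally rapidly degraded, was detected by immunofluorescence after 24 hour compound treatment of a stable cell line. Titration data (5 concentrations) came from laser-scanning cytometry, with CCCP-treated wells as controls.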
# RORgamma inh – ROR gamma (mouse) transcription inhibition; P51450; Drosophila S2 Gal4-RORgamma UAS-luciferase reporter, 20 h; Potency, µM (titrated, usually from 53.6 µM), inactives show at the top dose activity change, negative = inhibition, most hits filed as inhibitors; actives 5.4% (n = 310,000); further: on the % scale 0 is the no-effect control and ±100 the full control effect; nearly all actives have a fitted effect of over 60% in size
#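 Drosophila S2 cells stably expressing Gal4-DBD/mouse RORγ fusion under metallothionein promoter plus UAS-luciferase; compound 1 h, then 700 uM CuSO4 induction for 20 h at ambient temperature; inhibition read as reduced luminescence.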
# Sfp PPTase inh – inhibitors of Bacillus subtilis Sfp phosphopantetheinyl transferase. actives 3.5% (n = 310,000). Biochemical Sfp PPTase activity, qHTS. Potency, µM, for inactives: largest response in the series, negative = inhibition, usual class: inhibitors;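 further: the enzyme is Sfp with the accession as filed and its product quenches rhodamine fluorescence; 0% = enzyme reaction without inhibitor and -100% = no enzyme wells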
#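 Reaction rates are the 30-min fluorescence difference (ex 525, em 598 nm) in wells containing 15 nM Sfp, 5 uM rhodamine-CoA and 12.5 uM BHQ-2-YbbR at pH 7.6 with 10 mM MgCl2.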
# Gal4-VP16 FLuc – Gal4-VP16 reporter inhibition counter-screen; Drosophila S2 Gal4-VP16 UAS-luciferase, luminescence, 20 h; Potency, µM (series often up to 53.6 µM), for inactives: top-dose activity, negative = inhibition, hits mostly inhibitors; actives 3.5% (n = 310,000);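 further: Gal4-VP16 expression switched on by copper sulfate through the metallothionein promoter; on the % scale 0 is the no-effect control and ±100 the full control effect; nearly all actives have a fitted effect of over 50% in size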
# ClpP mod – qHTS Assay for Activators of ClpP. ATP-dependent Clp protease proteolytic subunit (Bacillus subtilis (strain 168)), P80244. purified B. subtilis ClpP, FRET peptide cleavage, 20 min. Potency, µM (titrated, usually from 57.5 µM), inactives show at the highest dose activity change, negative = active. actives 1.9% (n = 340,000). AID 651965, 2013; active means well fitted falling curve with a large enough effect; inconclusive means small, poorly fitted or top-dose-only effect; inactive means no such curve, though single readings can be large or run the other way; further: the source files actives as falling curves though it sought activators and does not explain the sign; nearly all actives have a fitted effect of over 65% in size
#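 Buffer: 100 mM Tris/HCl pH8, 100 mM KCl, 0.05% low protease BSA, 2.5% glycerol, 0.01% Tween-20. ClpP 10 microg/mL final; 20 min RT; delta FRET normalized to ADEP and DMSO controls.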
# Epigenetic reg – regulators of epigenetic silencing causing reporter derepression in mouse cells; murine LDR cells, GFP reporter derepression, 30 h; Potency, µM (titrated, usually from 53.9 µM), without a hit: at the top dose GFP activation, usual class: activators; actives 0.2% (n = 280,000); further: % of control where 0% means no effect; nearly all actives have a fitted effect of over 60% in size
#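 Reporter derepression read as number of fluorescent GFP-positive objects, 20-120 um in size, counted by laser-scanning cytometer. Mouse LDR line with an epigenetically silenced CMV-GFP locus; compound incubation 30 h, 37 C.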
# Numbers without * were called inactive; u = inconclusive; x = no result given; [ ] = dose if it differs, or a comment. Unless noted, the call rests on the fitted dose curve; in most records, active means well fitted curve in the direction sought with a large enough effect; inconclusive means small, poorly fitted or top-dose-only effect, or another doubt; inactive means no such curve, though single readings can be large; an effect the other way counts as inactive or inconclusive. Potency means the concentration at half of the fitted maximal effect.
SMILES,PINK1 expr mod,RORgamma inh,Sfp PPTase inh,Gal4-VP16 FLuc,ClpP mod,Epigenetic reg
CN1CCCCC1Cn1cc(C(=O)c2cc([N+](=O)[O-])ccc2I)c2ccccc21 (stereo unspecified),x,24%,-21%,1%,x,x
O=C1NC(=O)N(c2ccccc2F)C(=O)/C1=C/c1ccc(Sc2nc3ccccc3[nH]2)o1,1%,-16%,50µM*,5%,-1%,1%
COc1ccc(N2C(=O)NC(=O)/C(=C\c3ccc([N+](=O)[O-])s3)C2=O)cc1,0%,u,40µM*,-2%,x,u
Oc1cc(Cl)ccc1Cl,x,17%,x,-7%,x,x
C#CC1(O)CCC2C3CCC4=CC(=O)CCC4=C3C=CC21C (stereo unspecified),-5%,x,x,x,28µM*,x
CC1CC(OP(O)(=S)c2ccc(N(C)C)cc2NC(=O)c2cccs2)CC(C)(C)C1 (stereo unspecified),0%,14%,10µM*,-10%,x,-2%
O=c1c2ccccc2nc(N2CCCC2)n1-c1ccc(Cl)cc1,67%[38.3 µM],45%,-16%,-7%,22µM*,-1%
Cc1ccc(-n2nc3ccc(NC(=O)COc4ccccc4C)cc3n2)cc1,-1%,x,x,x,u,0%
C[C@H](CCC(=O)O)C[C@H](C)C[C@H](C)C(=O)/C=C(\O)[C@H](C)C[C@H](C)C/C=C/[C@@H](C)[C@@H](O)[C@@H](C)[C@@H](O)C[C@@H]1CC[C@@](C)(C2CC[C@@](C)([C@@H](C)O)O2)O1 (stereo partly specified),x,u,3%,6.3µM*,x,1%
COCCCn1c(N)c(C(=O)NCCC(C)C)c2nc3ccccc3nc21,11%[38.3 µM],8%,-8%,-5%,32µM*,1%
O=c1c2ccccc2[nH]c(=S)n1-c1ccc2c(c1)OCO2,1%,2.8µM*,20%,10µM*,-1%,1%
c1cc2c(cc1[C@H]1OC[C@@H]3[C@H]1CO[C@H]3c1ccc3c(c1)OCO3)OCO2,x,40%,-14%,-22%,x,0%
CC1=C/C(=N\NC(=S)NCCc2ccccc2)CC(C)(C)C1,3%,0.5µM*,3%,u,x,0%
CCCC[C@@H](C)[C@@H](OC(=O)C[C@@H](CC(=O)O)C(=O)O)[C@H](C[C@@H](C)CCCCCC[C@@H](O)C[C@H](O)[C@H](C)N)OC(=O)C[C@@H](CC(=O)O)C(=O)O,x,0%,14%,-9%,x,x
COC1=CC2C3Cc4ccc(OC)c(O)c4[C@]2(CCN3C)CC1=O (stereo partly specified),x,7%,-1%,1%,x,0%
CC(Cl)CCl (stereo unspecified),x,-1%,x,1%,x,x
Cc1ccc(N2C(=O)NC(=O)/C(=C/c3cnc(-c4ccccc4)nc3)C2=O)cc1C,0%,-16%,u,3%,1%,0%
O=C1NC(=O)C2(Cc3ccccc3N3CCCC32)C(=O)N1Cc1ccccc1 (stereo unspecified),-1%,-21%,56µM*,2%,-19%,3%
COC(=O)CSc1nc2sc3c(c2c(=O)n1C1CCCCC1)CCN(C)C3,x,-39%,56µM*,-6%,x,1%
O=C1NC(=O)C(=Cc2ccccc2OCCOc2ccc([N+](=O)[O-])cc2)C(=O)N1,4%,28%,50µM*,-8%,x,-8%
CC(O)CCl (stereo unspecified),x,2%,x,-7%,x,x
S=C(c1ccc(Cl)cc1)N1CCOCC1,0%[38.3 µM],8%,40µM*,-1%,-2%,-5%
CCNCC,x,6%,x,-4%,x,x
COc1ccc(/C=C/C(=O)N2CC3C[C@@H](C2)Cn2c3cccc2=O)cc1OC,x,-21%,-11%,3%,x,-1%
COc1ccc(NC(=O)N2CCC3(CC2)CCN(C(=O)Oc2ccccc2)CC3)cc1,-1%,u,12%,u,x,x
O=C1NC(=O)N(c2ccccc2)C(=O)/C1=C/c1ccc(Sc2ccccc2)o1,-3%[38.3 µM],21%,22µM*,-18%,1%,17%
CC(C)OC(=O)c1c(N)n(CC2CCCO2)c2nc3ccccc3nc12 (stereo unspecified),4%,-23%,16%,-8%,-8%,-8%
